The results in this text go back to article PMC8384837, “Expanding the binding specificity for RNA recognition by a PUF domain”.

This assay has as its target PUM1 PUF domain R5-GRT (Homo sapiens, UniProt Q14671 828-1176, C1007G;Q1011T). Nature of the assay: yeast three-hybrid, YBZ-1, SC-Leu-His + 0.5 mM 3-AT, 4 days. The settings on record: tags: N-Gal4 AD-HA kept; label: inside an RPR1-promoter hybrid RNA with tandem MS2 sites; ssRNA. The method in brief:
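Each repeat of the Pumilio-1 PUF domain was randomized at its three base-contacting residues, and these libraries were co-expressed from a centromeric plasmid with matching RNA elements in strain YBZ-1. After four days on SC-Leu (input) or SC-Leu-His + 0.5 mM 3-AT (selection), the repeat regions were PCR-amplified and Illumina-sequenced. The interaction score compares variant frequency between input and selection as a log change, computed in log2 with a pseudocount of 1 for absent variants.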
On to “GGCUAGAACUAGUGGAUCCCCCGGCGCCCGGCGGCUCGAGCCCGGGUAAGUGUGAAUAGUCUGCAUGCCGCCGGGCGCCAUGCCUGCAGGUCGACUCUAGAAAACAUG”, for which the binding signal is 2.87 log2 enrichment (interaction score).

As to “GGCUAGAACUAGUGGAUCCCCCGGCGCCCGGCGGCUCGAGCCCGGGUAAGUGUAAAUAGUCUGCAUGCCGCCGGGCGCCAUGCCUGCAGGUCGACUCUAGAAAACAUG”, the binding signal is 2.94 log2 enrichment (interaction score).

For the sequence “GGCUAGAACUAGUGGAUCCCCCGGCGCCCGGCGGCUCGAGCCCGGGUAAGUGUUAAUAGUCUGCAUGCCGCCGGGCGCCAUGCCUGCAGGUCGACUCUAGAAAACAUG”, the binding signal is 3.02 log2 enrichment (interaction score).

On to “GGCUAGAACUAGUGGAUCCCCCGGCGCCCGGCGGCUCGAGCCCGGGUAAGUGUCAAUAGUCUGCAUGCCGCCGGGCGCCAUGCCUGCAGGUCGACUCUAGAAAACAUG”, for which the binding signal was 0.6 log2 enrichment (interaction score).
